Experimental data reported in paper PMC5540273 (PLoS ONE, 2017).

Assays:
Conditions in all cases: concentration: 1 μM, replicates: in singlicate; n = 1
[1] = tested on: CAMK1
[2] = tested on: CAMK2A
[3] = tested on: CAMK2B
[4] = tested on: CAMK2D
[5] = tested on: CAMK2G
[6] = tested on: CAMK4
[7] = tested on: CAMKK1
[8] = tested on: CAMKK2
[9] = tested on: CASK
[10] = tested on: T1, CDC2L1
T1 construct: gene CDK11B
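Note: KINOMEscan kinase panel screen.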

## Fc1cc(Cl)ccc1Nc1ccnc2cc(-c3ccc(CN4CCOCC4)o3)ccc12 [GW560109]
[1]
  %Inh: 0%
[2]
  %Inh: 0%
[3]
  %Inh: 0%
[4]
  %Inh: 0%
[5]
  %Inh: 0%
[6]
  %Inh: 13%
[7]
  %Inh: 0%
[8]
  %Inh: 0%
[9]
  %Inh: 16%
[10]
  %Inh: 0%

## COc1cccc2c(-c3ccncc3)c(-c3ccc(F)cc3)nn12 [GW468513]
[1]
  %Inh: 0%
[2]
  %Inh: 0%
[3]
  %Inh: 0%
[4]
  %Inh: 0%
[5]
  %Inh: 13%
[6]
  %Inh: 0%
[7]
  %Inh: 6%
[8]
  %Inh: 5%
[9]
  %Inh: 0%
[10]
  %Inh: 0%

## CS(=O)(=O)c1cccc(CNc2nc(Nc3ccc4c(c3)CCC(=O)N4)ncc2C(F)(F)F)c1
[1]
  %Inh: 0%
[2]
  %Inh: 0%
[3]
  %Inh: 0%
[4]
  %Inh: 0%
[5]
  %Inh: 0%
[6]
  %Inh: 0%
[7]
  %Inh: 20%
[8]
  %Inh: 9%
[9]
  %Inh: 0%
[10]
  %Inh: 0%

## CNc1nccc(-c2ccc3c(N)n[nH]c3c2)n1 [GSK2206003]
[1]
  %Inh: 24%
[2]
  %Inh: 14%
[3]
  %Inh: 31%
[4]
  %Inh: 33%
[5]
  %Inh: 33%
[6]
  %Inh: 0%
[7]
  %Inh: 10%
[8]
  %Inh: 13%
[9]
  %Inh: 21%
[10]
  %Inh: 10%

## Cc1ccc(O)cc1Nc1ccnc2cc(-c3ccc(CN4CCCCC4)o3)ccc12 [GW557777]
[1]
  %Inh: 4%
[2]
  %Inh: 0%
[3]
  %Inh: 13%
[4]
  %Inh: 10%
[5]
  %Inh: 8%
[6]
  %Inh: 0%
[7]
  %Inh: 10%
[8]
  %Inh: 9%
[9]
  %Inh: 2%
[10]
  %Inh: 20%

## COC(=O)Nc1nc2cc(Oc3ccc(NC(=O)Nc4cccc(SC)c4)cc3)ccc2[nH]1.Cl [GW697999]
[1]
  %Inh: 11%
[2]
  %Inh: 18%
[3]
  %Inh: 28%
[4]
  %Inh: 0%
[5]
  %Inh: 12%
[6]
  %Inh: 0%
[7]
  %Inh: 0%
[8]
  %Inh: 0%
[9]
  %Inh: 16%
[10]
  %Inh: 0%

## COc1ccc(C2=C(Nc3cccc(O)c3)C(=O)NC2=O)cc1 [SB-390766]
[1]
  %Inh: 23%
[2]
  %Inh: 0%
[3]
  %Inh: 0%
[4]
  %Inh: 11%
[5]
  %Inh: 0%
[6]
  %Inh: 0%
[7]
  %Inh: 0%
[8]
  %Inh: 0%
[9]
  %Inh: 39%
[10]
  %Inh: 0%

## COc1ccc(NC(=O)c2ccoc2)cc1-c1ccc(C(=O)NCC2CC2)cc1 [GW810437]
[1]
  %Inh: 0%
[2]
  %Inh: 0%
[3]
  %Inh: 0%
[4]
  %Inh: 0%
[5]
  %Inh: 0%
[6]
  %Inh: 19%
[7]
  %Inh: 15%
[8]
  %Inh: 30%
[9]
  %Inh: 13%
[10]
  %Inh: 14%

## Cn1cc(-c2cnc(N)c3c(-c4ccc5c(c4)CCN5C(=O)Cc4ccccc4)csc23)cn1 [GSK2593074]
[1]
  %Inh: 0%
[2]
  %Inh: 29%
[3]
  %Inh: 12%
[4]
  %Inh: 0%
[5]
  %Inh: 13%
[6]
  %Inh: 0%
[7]
  %Inh: 11%
[8]
  %Inh: 19%
[9]
  %Inh: 23%
[10]
  %Inh: 4%
